# Assay results as given in ChEMBL document CHEMBL1157539, “Thousands of chemical starting points for antimalarial lead identification” (Nature, 2010).
# Columns and labels:
# Assay type in all cases: functional
# Plasmodium falciparum [1] = assay: GSK_TCMDC: Inhibition of Plasmodium falciparum 3D7 in whole red blood cells, using parasite LDH activity as an index of growth. Test compounds present at 2uM
# Plasmodium falciparum [2] = assay: GSK_TCMDC: Inhibition of Plasmodium falciparum Dd2 in whole red blood cells, using parasite LDH activity as an index of growth. Test compounds present at 2uM
# HepG2 = assay: GSK_TCMDC: Percent inhibition of human HepG2 cell line. Test compounds present at 10uM.
smiles,measurement,setting,value
COc1ccc(CCNCc2cc3c(C(C)(C)C)nn(-c4ccc(Cl)cc4)c3[nH]c2=O)cc1OC,Inhibition,Plasmodium falciparum [1],100%
same,Inhibition,Plasmodium falciparum [2],99%
same,Inhibition,HepG2,13%
CN(c1ccc2c(c1)nc(Nc1cc(C(C)(C)C)on1)n2C)c1ccnc(Nc2ccc(CS(C)(=O)=O)cc2)n1,Inhibition,Plasmodium falciparum [1],89%
same,Inhibition,Plasmodium falciparum [2],13%
same,Inhibition,HepG2,77%
Brc1ccc(Nc2nc3ccccc3nc2Nc2ccc(Br)cc2)cc1,Inhibition,Plasmodium falciparum [1],100%
same,Inhibition,Plasmodium falciparum [2],100%
same,Inhibition,HepG2,18%
Cc1cc(CNCCCCCCCNCc2ccc(Cl)cc2)ccc1O,Inhibition,Plasmodium falciparum [1],97%
same,Inhibition,Plasmodium falciparum [2],0%
same,Inhibition,HepG2,13%
CN1CCN(CCCNCc2cccc(Nc3nccc(Nc4ccc(Oc5ccccc5)cc4)n3)c2)CC1,Inhibition,Plasmodium falciparum [1],100%
same,Inhibition,Plasmodium falciparum [2],80%
same,Inhibition,HepG2,97%
CCCOc1cccc(C(=O)N[C@@H](Cc2ccccc2)[C@H](O)CNCc2ccccc2OC)c1,Inhibition,Plasmodium falciparum [1],95%
same,Inhibition,Plasmodium falciparum [2],61%
same,Inhibition,HepG2,11%
Oc1cc(NCCCNC2CCc3c(Cl)cc(Cl)cc32)nc2ccccc12 (configuration not stated),Inhibition,Plasmodium falciparum [1],100%
same,Inhibition,Plasmodium falciparum [2],29%
same,Inhibition,HepG2,3%
CNCc1cccc2nc(-c3ccc(Cc4cc(Cl)ccc4OCC(C)C)o3)[nH]c12.Cl,Inhibition,Plasmodium falciparum [1],97%
same,Inhibition,Plasmodium falciparum [2],23%
same,Inhibition,HepG2,20%
Cc1cc(C)c(C)c(S(=O)(=O)N2CCCCC(c3ccc(F)c(F)c3)=N2)c1C,Inhibition,Plasmodium falciparum [1],86%
same,Inhibition,Plasmodium falciparum [2],60%
same,Inhibition,HepG2,5%
Cc1cccc(CCNC(=O)c2cc(Br)cc(N3CCN(c4ccncc4)CC3)c2)c1.O=C(O)C(F)(F)F,Inhibition,Plasmodium falciparum [1],96%
same,Inhibition,Plasmodium falciparum [2],53%
same,Inhibition,HepG2,48%
Cc1nc(-c2cccc(Nc3ccnc4cc(-c5nccs5)ccc34)c2)no1.Cl,Inhibition,Plasmodium falciparum [1],99%
same,Inhibition,Plasmodium falciparum [2],90%
same,Inhibition,HepG2,37%
COc1ccccc1Nc1nc(NC2CCN(C)CC2)cc(-c2cccc(C(F)(F)F)c2)n1.O=C(O)C(F)(F)F,Inhibition,Plasmodium falciparum [1],95%
same,Inhibition,Plasmodium falciparum [2],71%
same,Inhibition,HepG2,100%
CN1CCCC(CN2CCN(Cc3ccc(-c4ccc(-c5nc6cc(F)ccc6[nH]5)s4)cc3)CC2)C1.O=C(O)C(F)(F)F (configuration not stated),Inhibition,Plasmodium falciparum [1],100%
same,Inhibition,Plasmodium falciparum [2],100%
same,Inhibition,HepG2,73%
COc1cc(C2=NN(S(=O)(=O)c3c(Cl)cc(Cl)cc3Cl)CCCC2)ccc1Cl,Inhibition,Plasmodium falciparum [1],98%
same,Inhibition,Plasmodium falciparum [2],97%
same,Inhibition,HepG2,3%
N#Cc1cccc(Nc2cc(C(F)(F)F)nc(Nc3ccccc3)n2)c1.O=C(O)C(F)(F)F,Inhibition,Plasmodium falciparum [1],92%
same,Inhibition,Plasmodium falciparum [2],17%
same,Inhibition,HepG2,7%
NCC1CCCN1Cc1ccc(-c2cccc(-c3nc4cc(C(F)(F)F)ccc4[nH]3)c2)cc1.O=C(O)C(F)(F)F (configuration not stated),Inhibition,Plasmodium falciparum [1],99%
same,Inhibition,Plasmodium falciparum [2],97%
same,Inhibition,HepG2,24%
O=C(/C=C/c1cccc(OC(F)(F)F)c1)NCCCCCN1CCC(c2c[nH]c3ccccc23)CC1,Inhibition,Plasmodium falciparum [1],93%
same,Inhibition,Plasmodium falciparum [2],13%
same,Inhibition,HepG2,27%
Br.CC1(C)NC(N)=NC(=N)N1OCCCOc1cc(Cl)cc(Cl)c1,Inhibition,Plasmodium falciparum [1],95%
same,Inhibition,Plasmodium falciparum [2],97%
same,Inhibition,HepG2,62%
COc1ccc(Br)cc1/C=C/C(=O)Nc1cccc(C2CCCN(C)C2)c1.O=CO (configuration not stated),Inhibition,Plasmodium falciparum [1],99%
same,Inhibition,Plasmodium falciparum [2],30%
same,Inhibition,HepG2,12%
Cc1cc(NCc2ccc(F)cc2)nc2cc(O)ccc12,Inhibition,Plasmodium falciparum [1],98%
same,Inhibition,Plasmodium falciparum [2],85%
same,Inhibition,HepG2,14%
COc1ccc(NC(=O)C2c3ccccc3C(=O)N(CC(C)C)C2c2cccs2)cc1OC (configuration not stated),Inhibition,Plasmodium falciparum [1],100%
same,Inhibition,Plasmodium falciparum [2],98%
same,Inhibition,HepG2,6%
O=C(NC1CCN(Cc2ccccc2)CC1)c1csc2nc(-c3ccc(Cl)cc3)cn12,Inhibition,Plasmodium falciparum [1],98%
same,Inhibition,Plasmodium falciparum [2],14%
same,Inhibition,HepG2,19%
COc1ccc(C(=O)NCc2ccccc2-c2ccc(C(C)(C)C)cc2)cc1O,Inhibition,Plasmodium falciparum [1],99%
same,Inhibition,Plasmodium falciparum [2],97%
same,Inhibition,HepG2,10%
COc1cc(NC(=O)c2c(-c3c(Cl)cccc3Cl)noc2C)c(OC)cc1Cl,Inhibition,Plasmodium falciparum [1],85%
same,Inhibition,Plasmodium falciparum [2],67%
same,Inhibition,HepG2,4%
Cc1cccc(C(=O)N2CCN(Cc3cccc(NC(=O)c4ccco4)c3)CC2)c1.O=C(O)C(F)(F)F,Inhibition,Plasmodium falciparum [1],94%
same,Inhibition,Plasmodium falciparum [2],79%
same,Inhibition,HepG2,7%
O=C(/C=C/c1ccc(C(F)(F)F)cc1)NCCCCCN1CCCN(C(=O)Nc2ccc(F)c(Cl)c2)CC1,Inhibition,Plasmodium falciparum [1],100%
same,Inhibition,Plasmodium falciparum [2],33%
same,Inhibition,HepG2,33%
CC(=Nc1ccc(Cl)c(Cl)c1)N(C)C.Cl,Inhibition,Plasmodium falciparum [1],98%
same,Inhibition,Plasmodium falciparum [2],0%
same,Inhibition,HepG2,0%
CCCCN(Cc1cccc(C(F)(F)F)c1Cl)c1ccc(C(O)(C(F)(F)F)C(F)(F)F)cc1.O=C(O)C(F)(F)F,Inhibition,Plasmodium falciparum [1],91%
same,Inhibition,Plasmodium falciparum [2],55%
same,Inhibition,HepG2,10%
Cc1ccccc1C1CCN(c2ccc(C(=O)Nc3ccc(F)cc3)cn2)CC1.O=C(O)C(F)(F)F,Inhibition,Plasmodium falciparum [1],96%
same,Inhibition,Plasmodium falciparum [2],96%
same,Inhibition,HepG2,45%
